Compounds with a hit are over-represented: about 1.8% of the library has one in this group of screens.
PP1 inh: PP1-alpha phosphatase inhibitors, primary screen, counter-screen for PP5 inhibitor project, biochemical, fluorescence, OMFP substrate, single point; AID 2235, 2010; inhibition, % at 6.7 µM; 0.9% of 320,000 active; purified PP1alpha;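 active = inhibition above the mean inhibition of all tested compounds plus 3 SD, computed separately for each screening campaign, cut at about 15% in these data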
LYPLA1 counter: LYPLA1 inhibitors, primary screen, counter-screen for PME1 inhibitor project, biochemical, fluorescence polarization, FP-Rh probe ABPP; Acyl-protein thioesterase 1 (Homo sapiens), O75608; recombinant LYPLA1; inhibition, % at 5.9 µM; 0.16% of 320,000 active;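 active = inhibition above the mean of all tested compounds plus 3 SD, set per campaign, cut at about 14% in these data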;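 also: inhibitors block serine hydrolase probe labeling of LYPLA1 so polarization falls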
Fam108B inh: mouse Fam108B serine hydrolase inhibitors, primary screen, counter-screen for RBBP9 inhibitor project, biochemical, fluorescence polarization | inhibition, % at 9.51 µM | 0.33% of 300,000 active | recombinant Fam108B, FP-Rh probe fluorescence polarization | AID 1947, 2009;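 active = inhibition above the screen mean inhibition plus 3 SD, computed separately per campaign, cut at about 18% in these data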;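 also: inhibitors lower polarization as less probe binds the enzyme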
LYPLA2 counter: LYPLA2 inhibitors, primary screen, counter-screen for PME1 inhibitor project, biochemical, fluorescence polarization, FP-Rh probe ABPP. AID 2177, 2009. inhibition, % at 5.9 µM. 0.38% of 320,000 active. recombinant LYPLA2;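 active = inhibition above the screen-wide mean plus 3 SD, limit set per campaign, cut at about 26% in these data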
PME-1 primary: PME-1 inhibitors via competitive probe labeling, primary screen, biochemical, fluorescence polarization, FP-Rh probe, HTS | recombinant PME-1 | inhibition, % at 5.9 µM | 0.53% of 320,000 active | AID 2130, 2009;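 active = inhibition above the campaign mean of all compounds plus 3 SD, cut at about 26% in these data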;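 also: competitive labeling of PME-1 active site by serine hydrolase directed probe; inhibitors block probe labeling so polarization falls and inhibition rises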
PP5 inh: PP5 phosphatase inhibitors, primary screen, biochemical, fluorescence. Serine/threonine-protein phosphatase 5 (Homo sapiens), P53041. purified PP5c, OMFP substrate fluorescence. inhibition, % at 6.7 µM. 0.18% of 320,000 active. AID 1987, 2009;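 active = inhibition above the campaign's mean inhibition across all tested compounds plus 3 SD, cut at about 9.5% in these data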
Target sequence (P53041 whole entry, looked up): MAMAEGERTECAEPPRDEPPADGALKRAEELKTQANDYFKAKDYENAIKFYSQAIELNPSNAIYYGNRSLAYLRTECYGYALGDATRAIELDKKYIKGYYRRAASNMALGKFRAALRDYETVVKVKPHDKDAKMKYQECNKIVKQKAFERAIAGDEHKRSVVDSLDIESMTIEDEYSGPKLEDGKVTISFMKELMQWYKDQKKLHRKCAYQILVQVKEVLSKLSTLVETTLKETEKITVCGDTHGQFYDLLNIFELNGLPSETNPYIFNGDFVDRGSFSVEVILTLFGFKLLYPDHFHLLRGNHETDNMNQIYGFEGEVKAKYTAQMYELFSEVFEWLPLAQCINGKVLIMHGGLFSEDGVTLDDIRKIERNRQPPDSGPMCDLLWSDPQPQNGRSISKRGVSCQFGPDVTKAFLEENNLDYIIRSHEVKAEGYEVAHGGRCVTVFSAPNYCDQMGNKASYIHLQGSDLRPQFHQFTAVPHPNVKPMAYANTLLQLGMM
LYPLA2 conf: LYPLA2 inhibitors, retest, confirmation, counter-screen for PME1 inhibitor project, biochemical, fluorescence polarization, FP-Rh probe ABPP; inhibition, % at 5.9 µM; shares compounds with LYPLA2 counter; recombinant LYPLA2; 72% of 1,100 active;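 active = mean inhibition across replicates above the hit cutoff set in the primary screen, cut at about 26% in these data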;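 also: blocked labeling of the enzyme by serine hydrolase FP-Rh probe lowers polarization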
LYPLA2 ABPP: LYPLA2 inhibitors in proteome, late-stage follow-up, gel-based competitive ABPP, fluorescence, assay provider; inhibition, % at 20 µM; shares compounds with LYPLA2 counter; rhLYPLA2 in mouse brain proteome, gel ABPP FP-Rh; 30% of 150 active;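 active = inhibition of LYPLA2 enzyme probe labeling above about 50%, limit read from the data; inactive = inhibition below that limit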;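 also: loss of FP-Rh probe labeling of the LYPLA2 gel band measured as band density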
Large screens that a line does not name were inactive (follow-up assays come after a bar, where shown).

Cc1ccc(C(=O)O)cc1NC(=S)NC(=O)c1ccc(COc2ccccc2)cc1	LYPLA2 counter 46 | LYPLA2 conf 51 | LYPLA2 ABPP inactive
Cn1c(C(=O)N2CCN(c3cccc(C(F)(F)F)c3)CC2)cc2sccc21	LYPLA2 counter 27 | LYPLA2 conf inactive
COC(=O)c1ccc(N2CCC(c3cc(-c4ccc(OC)cc4)n[nH]3)CC2)c([N+](=O)[O-])c1	LYPLA2 counter 26 | LYPLA2 conf inactive
O=C(Nc1nnc(C2=COCCO2)o1)c1cccc([N+](=O)[O-])c1	none
COc1ccc(/C=C2/SC(=O)N(CCC(=O)Nc3ccc(C)cc3)C2=O)cc1OC	none
COc1cccc(OCc2cc(C(=O)N3CCN(C)C(c4ccccc4)C3)no2)c1 (stereo unspecified)	none
COC/C=C/C1=CC2=CC(=O)C(C)(OC(=O)c3cnc4ccccc4n3)C(=O)C2=CN1CC1CC1 (stereo unspecified)	none
O=C(COc1ccc(Br)cc1)NNC(=S)NC(=O)c1ccccc1[N+](=O)[O-]	LYPLA2 counter 33 | LYPLA2 conf 31
CCOC(=O)C1CCN(C(=O)c2ccc(Oc3cc(Cl)cc(Cl)c3)o2)CC1	LYPLA2 counter 27 | LYPLA2 conf 49
COc1ccc(-c2cc(-c3ccccc3O)[nH]n2)cc1	none
Cn1c(N)c(S(=O)(=O)NCc2ccc(F)cc2)c(=O)n(C)c1=O	none
CC(=O)c1nn(-c2cccc(C)c2)cc1C(=O)c1cccc(Br)c1	none
Cc1cnc(C(=O)N2CCCC(N3CCN(c4cccc(C(F)(F)F)c4)CC3)C2)cn1 (stereo unspecified)	LYPLA2 counter 26 | LYPLA2 conf inactive
Nc1cccc2nc3ccccc3cc12	none
Cc1ccc(-c2nn(-c3ccccc3)cc2C(=O)NCCCN2CCOCC2)cc1	none
COc1ccc(/C=C2\SC(=O)N(CC(=O)Nc3ccc(F)cc3)C2=O)cc1O	LYPLA2 counter 49 | LYPLA2 conf 54 | LYPLA2 ABPP 50
COc1ccc(N2CCN(C(=O)COc3ccc(S(=O)(=O)N4CCOCC4)cc3C)CC2)cc1	LYPLA2 counter 28 | LYPLA2 conf 30
Cc1ccc(OCCC(=O)NNC(=O)c2ccccc2F)cc1	none (no result: Fam108B inh)
CC(=O)c1ccc(OCc2cc(C(=O)N3CCC(c4ccncc4)CC3)no2)cc1	LYPLA2 counter 34 | LYPLA2 conf 37
N#CC1=C(S)N=C(N)C(c2nc(-c3ccccc3)cs2)C12CCCCC2 (stereo unspecified)	none
COc1ccc(N2CCN(C(=O)C3CCN(S(=O)(=O)c4ccc(F)cc4)CC3)CC2)cc1	LYPLA2 counter 42, PME-1 primary 42 | LYPLA2 conf 45
Cc1ccc(NC(=O)C2CCC(=O)N2)cc1C (stereo unspecified)	none
COc1ccc(-c2cc(C3CCN(C(=O)OC(C)(C)C)CC3)[nH]n2)cc1	LYPLA2 counter 27 | LYPLA2 conf inactive
CCCCC/C=C/C1=CC(=O)C[C@H](c2ccc(OC)c(OC)c2)C1	none (no result: Fam108B inh)
CC(C)CC(=O)Nc1ccc(C(=O)COC(=O)C2CC(=O)N(Cc3ccccc3)C2)cc1 (stereo unspecified)	none (no result: Fam108B inh)
Cc1cc(=O)oc2c(C)c(OCC(=O)N3CCN(c4cccc(Cl)c4)CC3)ccc12	LYPLA2 counter 30 | LYPLA2 conf 34
Cc1ccc(S(=O)(=O)N2CCN(C(=O)COC(=O)c3oc4ccccc4c3C)CC2)cc1	none
COc1ccc(-n2c(C)cc(C(=O)Cn3nnc4ccccc4c3=O)c2C)cc1	LYPLA2 counter 27 | LYPLA2 conf inactive
